An excerpt weighted towards active compounds, which were near 19% of everything screened.
TDP1 cell CPT = qHTS for Inhibitors of human tyrosyl-DNA phosphodiesterase 1 (TDP1): qHTS in cells in presence of CPT; chicken DT40 Tdp1-/-;hTDP1 cells + 20 nM CPT, ATP luminescence, 48 h; Potency, µM (titrated, usually from 46.2 µM), without a hit: at the top dose activity change, negative = growth inhibition, usual class: inhibitors; hit rate 12% among 420,000; further: potency means the concentration at half of the fitted maximal effect; nearly all actives have a fitted effect of over 55% in size
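Cell growth measured by CellTiter-Glo luminescence after a minimum 48 h, 37 C compound exposure with 20 nM CPT in Tdp1-knockout DT40 cells stably expressing hTDP1, seeded 400/well; qHTS titration format.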
IL1B secr inh = qHTS for Inhibitors of Inflammasome Signaling: IL-1-beta AlphaLISA Primary Screen; activity change, % at 57.5 µM; hit rate 4.7% among 360,000; THP-1 LPS/ATP IL-1B secretion, AlphaLISA, 16 h; stronger effect = lower value; AID 743279, 2014; in the data active means activity change below about -50%; inconclusive means mostly about -30% to -49%
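THP-1 cells pretreated 1 hr with compounds (up to 57.5 uM final), then stimulated with LPS (250 ng/mL final) plus ATP (1.25 mM final); secreted IL-1B measured by AlphaLISA after 16 hr, decreased signal indicating inhibition.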
HT1080 IDH1KD tx = qHTS for induction of synthetic lethality in tumor cells producing 2HG: qHTS for the HT-1080-IDH1KD cell line; HT-1080 IDH1 knockdown viability, ATP luminescence, 48 h; Potency, µM (doses to about 46.1 µM), for inactives: top-dose activity, negative = toxicity, hits mostly cytotoxic; hit rate 2% among 360,000; AID 686971, 2013;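 further: potency means the concentration at half of the fitted maximal effect; 0% = DMSO wells and -100% = cell-free medium wells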
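After a 2 h attachment period, IDH1KD HT-1080 cells took pin-transferred compound for 48 h at 37 °C; ATP-based luminescence after 10 min room-temperature reagent incubation reported viability.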
uPA surface inh = qHTS for Inhibitors of Cell Surface uPA Generation; cell surface uPA generation assay, qHTS; Potency, µM (highest dose often 38.3 µM), without a hit: at the highest dose activity change, negative = inhibition, actives largely listed as inhibitors; hit rate 0.31% among 330,000; AID 540303, 2011; active means well fitted inhibition curve with a large enough effect; inconclusive means small, poorly fitted or top-dose-only effect; inactive means no such curve, though single readings can be large or run the other way; tested in mouse RAW 264.7 cells; further: potency means the concentration at half of the fitted maximal effect; nearly all actives have a fitted effect of over 55% in size
DT40 TDP1 no CPT = qHTS for Inhibitors of human tyrosyl-DNA phosphodiesterase 1 (TDP1): qHTS in cells in absence of CPT; DT40 Tdp1-/- hTDP1 cells, no CPT, ATP luminescence, 48 h; Potency, µM (top dose mostly 46.2 µM), without a hit: top-dose activity change, negative = growth inhibition, usual class: inhibitors; hit rate 15% among 420,000; AID 686978, 2013; further: potency means the concentration at half of the fitted maximal effect; nearly all actives have a fitted effect of over 55% in size
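Growth of hTDP1-complemented DT40 Tdp1-knockout cells is measured by ATP luminescence after at least 48 hr compound exposure at 37 °C, with DMSO substituting for the 20 nM CPT used in the parallel screen.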
HT1080NT lethal = qHTS for induction of synthetic lethality in tumor cells producing 2HG: qHTS for the HT-1080-NT fibrosarcoma cell line; HT-1080-NT fibrosarcoma viability, CellTiter-Glo ATP luminescence, 48 h; Potency, µM (titrated, usually from 46.1 µM), inactives show at the highest dose activity, negative = less viability, most hits filed as cytotoxic; hit rate 1.6% among 360,000;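 further: NT is the 2HG producing partner of a matched IDH1 knockdown line; potency means the concentration at half of the fitted maximal effect; 0% = DMSO-treated cells and -100% = media-only wells without cells; nearly all actives have a fitted effect of over 55% in size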
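Fibrosarcoma NT cells, 750 per well in 5% FBS RPMI, were exposed to compound for 48 hours. Viability: CellTiter-Glo luminescence.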
Starred values were filed as active, the others as inactive; u = inconclusive; x = not tested or not shown. Unless noted, the call rests on the fitted dose curve; in most records, active means well fitted curve in the direction sought with a large enough effect; inconclusive means small, poorly fitted or top-dose-only effect, or another doubt; inactive means no such curve, though single readings can be large; an effect the other way counts as inactive or inconclusive. Unless noted, on the % scale 0 is the no-effect control and ±100 the full control effect.

SMILES | TDP1 cell CPT | IL1B secr inh | HT1080 IDH1KD tx | uPA surface inh | DT40 TDP1 no CPT | HT1080NT lethal
CN(C(=O)COC(=O)CCC(=O)c1ccc(F)cc1)C1CCCCC1 | -6.4% | 22.8 | 0.4% | 3.6% | -8.0% | 0.0%
CCOC(=O)Cn1cc(C(=O)c2ccco2)c2ccccc21 | -14.8% | 24.7 | -1.3% | -1.1% | u | -11.9%
Cc1ccc2[nH]c(C)c(/C=C/c3cc[n+](C)cc3)c2c1 | 3.26µM* | u | u | -8.3% | 2.59µM* | u
NNc1nncc2ccccc12 | -8.7% | x | x | x | -22.1% | x
CCCS(=O)(=O)NC(=O)C1(C)CCN(C(=O)c2ccccc2OC(C)=O)C1 (stereo not drawn) | 5.1% | -12.8 | 2.8% | x | -16.0% | 19.1%
Clc1cccc(-c2nc3c4ccccc4ccn3c2CC2CCCCC2)c1 | u | 17.9 | 11.5% | x | u | 16.7%
CCOCCCNC(=O)CN1C(=O)CCn2nc(-c3cccn3C)cc21 | 7.9% | x | x | x | 7.0% | x
O=C(NCc1ccc(F)cc1)C(=O)NCC1OCCN1C(=O)c1cccs1 (stereo not drawn) | -6.4% | -0.3 | 17.1% | 0.3% | 11.4% | 14.5%
CCOC(=O)C1=C(COC(=O)/C=C/c2ccc(OC)cc2OC)NC(=O)NC1C (stereo not drawn) | u | u | 4.5% | 1.7% | 14.6µM* | 5.3%
CCOC(=O)c1sc(C)c2c1NC(c1ccc(N(C)C)cc1)NC2=O (stereo not drawn) | u | -17.3 | -14.0% | 8.8% | u | -3.3%
COc1ccc(NC(=S)NCCc2c(C)[nH]c3ccc(OC)cc23)cc1 | u | -51.8* | 5.4% | 4.2% | u | 6.6%
CCOC(=O)N1CCN(S(=O)(=O)c2ccc(C(=O)N(CCN(C)C)c3nc4c(C)cccc4s3)cc2)CC1 | -7.9% | 10.8 | 4.6% | 4.9% | -1.3% | -9.8%
Cn1c(=O)n(C)c2cc(NS(=O)(=O)c3ccc(C(C)(C)C)cc3)ccc21 | 18.4µM* | 8.5 | u | 6.8% | 18.4µM* | -22.4%
CC(C(=O)N1c2ccccc2Sc2ccccc21)n1nnc(-c2cccs2)n1 (stereo not drawn) | -9.1% | 7.6 | 0.0% | 15.8% | -0.7% | 0.0%
CCOC(=O)c1c[nH]n(-c2ccccc2)c1=O | 2.0% | -9.4 | 10.1% | 2.6% | -27.8% | -3.1%
N#Cc1nc(-c2ccc(OCc3ccc(Cl)cc3)cc2)oc1N1CCCC1 | -17.8% | x | x | x | u | x
COc1ccc(C(=O)NC2CCCc3ccccc32)cc1[N+](=O)[O-] (stereo not drawn) | 5.17µM* | 41.8 | 14.6µM* | -6.3% | 3.66µM* | u
CC1(C(=O)Nc2ccc3c(c2)OCO3)CCN1Cc1ccccc1OC(F)F (stereo not drawn) | u | -66.5* | 0.0% | x | u | -8.5%
O=C(CSc1nnc(CNC(=O)c2ccco2)o1)c1ccc(Cl)cc1 | -20.8% | -106.3* | 11.0% | -3.5% | u | 7.3%
CCN(CC)C(=O)C1CCCN(c2ccc([N+](=O)[O-])cc2[N+](=O)[O-])C1 (stereo not drawn) | -15.4% | -1.8 | -1.9% | -9.3% | u | -0.7%
CC(=O)c1ccc(-c2cnc3c(NC=O)cc(-c4ccc(C(=O)NC5CC5)cc4)cn23)cc1 | 5.8µM* | -64.5* | 7.31µM* | x | 5.17µM* | 14.6µM*
CC(=O)c1ccc(NC(=O)CSc2nnc3c(n2)[nH]c2ccccc23)cc1 | u | x | x | x | 16.4µM* | x
CCOC(=O)C1=C(N)OC(CCl)=C(C#N)C1c1ccsc1 (stereo not drawn) | 2.06µM* | -1.6 | 2.0% | -3.0% | 2.59µM* | 3.9%
CC(=O)c1cccc(NC(=O)C2Cc3c(-c4cccc(C(N)=O)c4)ccnc3O2)c1 (stereo not drawn) | 16.4µM* | -0.9 | -12.0% | x | 16.4µM* | u
OC[C@@H]1CN(Cc2cccnc2)C[C@H](n2cnc3c(N4CCN(c5ccccc5)CC4)ncnc32)O1 | u | -79.4* | 0.0% | x | 16.4µM* | 4.5%
SMILES | TDP1 cell CPT | IL1B secr inh | HT1080 IDH1KD tx | uPA surface inh | DT40 TDP1 no CPT | HT1080NT lethal
COc1ccc(/C=C/c2ccc3ccccc3[n+]2C)cc1OC | 12.6µM* | -5.6 | -5.1% | -8.1% | 18.4µM* | -4.9%
CCOc1ccc(-c2nonc2NC(=O)c2oc3c(C)c(C)ccc3c2C)cc1OCC | 14.6µM* | x | x | x | 16.4µM* | x
COc1ccc(C(=O)NCc2nnc(SCC(=O)Nc3cc(OC)ccc3OC)o2)cc1 | -0.7% | 1.3 | 10.2% | 1.5% | 30.8% | -1.2%
O=C(NCCCn1ccnc1)c1ccc(N2CCCCC2)c([N+](=O)[O-])c1 | -1.0% | -5.5 | u | -2.7% | u | -6.8%
Cc1c2cnn(-c3ccccc3)c(=O)c2c(C)n1CC(=O)N1CCN(c2ccc(F)cc2)CC1 | 20.6µM* | x | x | x | 14.6µM* | x
Cc1cc(OCC(=O)N2CCc3ccccc3C2)c(C)cc1Br | u | -54.8* | -17.3% | -2.3% | 16.4µM* | -27.4%
Cc1nc2ccc([N+](=O)[O-])cc2c(=O)n1Cc1ccc(Br)cc1 | u | 23.8 | 4.3% | 1.3% | u | -0.8%
CCN1C(=O)C(CC(=O)Nc2ccc(OC)cc2)N(CCCN2CCN(c3ccc(F)cc3)CC2)C1=S (stereo not drawn) | 23.1µM* | -13.3 | 18.4µM* | -19.3% | 13µM* | u
CN(C)c1ccc(-c2ccnc3c2CC(C)(C(=O)Nc2cccc(C(F)(F)F)c2)O3)cc1 (stereo not drawn) | -60.2% | -18.2 | 8.4% | x | u | -0.3%
CSCCC(C(=O)NC1CCCC1)n1c(-c2ccccn2)nc2ccccc21 (stereo not drawn) | u | -12.2 | -16.6% | x | u | -7.2%
CCN(CC)S(=O)(=O)c1ccc(N2CCOCC2)c(NC(=O)CCC2CCCCC2)c1 | 20.6µM* | -13.4 | -0.4% | -7.2% | u | 2.6%
CC(=O)Nc1cc(-c2ccccc2CN(C)C)cn2c(-c3ccc(F)c(Cl)c3)cnc12 | u | -17.4 | 0.0% | x | u | 14.0%
CCCNC(=O)c1cc(C2CCCCN2S(=O)(=O)c2ccc(OC)cc2)on1 (stereo not drawn) | -37.8% | 1.7 | 2.8% | x | u | 9.7%
CCOc1ccc(C(c2c(O)cc(C)n(CCOC)c2=O)N2CCN(c3ccccc3)CC2)cc1 (stereo not drawn) | 0.8% | x | x | x | -8.9% | x
